Results reported in PubChem BioAssay (EPA / NIEHS).
“And” between values parts separate entries of the source, which are not always exact repeats. Identical values can stand only once. Some compounds were tested as several samples or in several runs, with calls that do not always agree. The source made the active and inactive calls. Rule for the calls: active = hit-call score of the fitted dose curve at least 0.9, where 1 is the maximum; inactive = score below 0.9.

Assays:
[1] = biological target: CCAAT/enhancer-binding protein beta (Homo sapiens) (UniProt P17676); test: ATG_C_EBP_CIS: Attagene CIS-FACTORIAL HepG2 Assay for human CCAAT/Enhancer Binding Protein (C/EBP) beta (AID 2282927); settings: HepG2 Attagene cis-factorial transcription factor reporter; actives raise or lower the signal
Procedure, shortened: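 HepG2, transient MRTU transfection, 24 h treatment. RT-PCR plus CE fluorescence; DMSO negative control, bidirectional fit.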

[2] = ATG_CMV_CIS: Attagene CIS-FACTORIAL HepG2 Assay for human CMV (Internal Marker) (AID 2282928); settings: HepG2 CMV promoter reporter, transcription factor profiling; actives raise or lower the signal;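 note: endpoint acts as a background internal control marker rather than a target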
Procedure, shortened: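 HepG2 cells transiently transfected with multiple cis-regulated reporter units; 24 h compound exposure. Reporter mRNA quantified by RT-PCR, 6-FAM primer-extension labeling, HpaI digestion and capillary electrophoresis; bidirectional fitting against DMSO baseline.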

[3] = ATG_DR4_LXR_CIS: Attagene CIS-FACTORIAL HepG2 Assay for human Liver X Receptor (LXR), DR4 submotif (AID 2282929); settings: HepG2 Attagene DR4 cis-reporter, mRNA transcription; AC50: actives raise or lower the signal unless noted; outcome: actives raise or lower the signal unless noted
Procedure, shortened: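 Endogenous factor activity at a DR4 cis-element is read as reporter mRNA in transiently transfected HepG2 cells. Exposure lasts 24 h; transcripts are amplified, fluorescently labelled and sized by capillary electrophoresis, with DMSO as baseline.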

[4] = biological target: Aryl hydrocarbon receptor (Homo sapiens) (UniProt P35869); test: ATG_Ahr_CIS: Attagene CIS-FACTORIAL HepG2 Assay for human Aryl Hydrocarbon Receptor (Ahr) (AID 2282930); settings: HepG2 AhR cis-factorial reporter transcription; actives raise or lower the signal
Procedure, shortened: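 Endogenous factor activity is tracked through cis-promoter reporter units transfected into HepG2 cells. Transcript levels at 24 h are read by fluorescent RT-PCR and capillary electrophoresis, with activity in either direction scored relative to DMSO.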

[5] = ATG_AP_1_CIS: Attagene CIS-FACTORIAL HepG2 Assay for human Activator Protein 1 (AP-1) (AID 2282931); settings: HepG2 Attagene cis-factorial AP-1 reporter mRNA; actives raise or lower the signal
Procedure, shortened: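 Fluorescence of labelled PCR fragments separated by capillary electrophoresis gives reporter mRNA levels. HepG2 with transfected cis-regulated reporter units, 24 h exposure; DMSO serves as baseline for bidirectional curve fits.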

[6] = ATG_AP_2_CIS: Attagene CIS-FACTORIAL HepG2 Assay for human Activator Protein 2 (AP-2) (AID 2282932); settings: HepG2 AP-2 cis-reporter, Attagene transcription factor profiling; AC50: actives raise or lower the signal unless noted; outcome: actives raise or lower the signal unless noted
Procedure, shortened: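 Multiplexed mRNA reporter assay in HepG2: cis-regulated units report endogenous factor activity after 24 h treatment. Fluorescence from capillary electrophoresis of RT-PCR products gives the signal, with DMSO as baseline.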

[7] = ATG_BRE_CIS: Attagene CIS-FACTORIAL HepG2 Assay for human Bone Morphogenetic Protein (BMP) Response Element (BRE) (AID 2282933); settings: HepG2 BMP response element reporter, Attagene transcription factor profiling; actives raise or lower the signal
Procedure, shortened: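 After a 24 h chemical treatment, transiently transfected HepG2 cells were lysed for RNA; reporter transcripts were quantified by fluorescent RT-PCR and capillary electrophoresis, normalised to DMSO.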

[8] = biological target: Retinoic acid receptor alpha (Homo sapiens) (UniProt P10276); test: ATG_DR5_RAR_CIS: Attagene CIS-FACTORIAL HepG2 Assay for human Retinoic Acid Receptor Alpha (RARE), DR5 submotif (AID 2282934); settings: HepG2 Attagene cis-factorial RARE DR5 reporter, mRNA; actives raise or lower the signal
Procedure, shortened: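 After 24 h of chemical exposure, transiently transfected HepG2 cells were lysed for total RNA; the DR5-regulated reporter transcript was quantified via RT-PCR and capillary electrophoresis, with activity fitted bidirectionally against DMSO.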

[9] = biological target: Transcription factor E2F1 (Homo sapiens) (UniProt Q01094); test: ATG_E2F_CIS: Attagene CIS-FACTORIAL HepG2 Assay for human E2F Transcription Factor 1 (AID 2282935); settings: HepG2 Attagene cis-reporter, E2F reporter RNA transcripts; actives raise or lower the signal
Procedure, shortened: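 Measures reporter transcript levels via RT-PCR with capillary electrophoresis detection in HepG2 cells harboring cis-regulated reporter units; 24 h post-dose; bidirectional curve fitting with DMSO as baseline.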

[10] = ATG_E_Box_CIS: Attagene CIS-FACTORIAL HepG2 Assay for human Enhancer Box (E-box) (AID 2282936); settings: HepG2 E-box cis-reporter transcription, actives raise or lower the signal
Procedure, shortened: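 First, HepG2 cells receive multiple cis-regulated reporter constructs by transient transfection. Next, chemicals are applied for 24 h. Finally, reporter mRNA is quantified via RT-PCR and capillary electrophoresis, with DMSO as baseline.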

[11] = ATG_M_61_CIS: Attagene CIS-FACTORIAL HepG2 Assay for M61 Transcription Factor (Internal Marker) (AID 2282937); settings: HepG2 Attagene CIS-FACTORIAL M61 internal marker reporter; actives raise or lower the signal
Procedure, shortened: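 This endpoint serves as an internal background control within a multiplexed HepG2 cis-reporter panel. Cells are exposed for 24 h; reporter mRNA is amplified, fluorescently labelled and sized by capillary electrophoresis, with DMSO as negative control.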

[12] = ATG_EGR_CIS: Attagene CIS-FACTORIAL HepG2 Assay for human Early Growth Response 1 (EGR1) (AID 2282938); settings: HepG2 Attagene CIS-FACTORIAL EGR reporter mRNA; actives raise or lower the signal
Procedure, shortened: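 HepG2, transient MRTU transfection (cis promoters), 24 h compound. RNA → RT (oligo-dT) → PCR → 6-FAM labelling → HpaI cut → CE fluorescence. Bidirectional fit, DMSO baseline.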

[13] = ATG_M_19_CIS: Attagene CIS-FACTORIAL HepG2 Assay for M19 Transcription Factor (Internal Marker) (AID 2282939); settings: HepG2 Attagene CIS-FACTORIAL M19 internal marker reporter; actives raise or lower the signal
Procedure, shortened: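 In this multiplexed cell assay, transiently transfected HepG2 reporter units report endogenous transcription-factor activity; after 24 hours of treatment, labelled reporter cDNA fragments are quantified by capillary electrophoresis and fitted bidirectionally against DMSO.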

[14] = ATG_ERE_CIS: Attagene CIS-FACTORIAL HepG2 Assay for Estrogen Response Element (ERE) (AID 2282940); settings: HepG2 ERE cis-reporter, Attagene RNA transcript; actives raise or lower the signal
Procedure, shortened: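 Measuring endogenous transcription factor output, the assay doses transfected HepG2 cells for 24 hours and quantifies reporter transcripts by fluorescent RT-PCR and capillary electrophoresis, with DMSO as baseline.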

[15] = ATG_Ets_CIS: Attagene CIS-FACTORIAL HepG2 Assay for human Erythroblast Transformation Specific (ETS) (AID 2282941); settings: HepG2 ETS cis-reporter transcription; AC50: actives raise or lower the signal unless noted; outcome: actives raise or lower the signal unless noted
Procedure, shortened: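 HepG2 cells transiently transfected with cis-promoter reporter transcription units were dosed for 24 h; reporter mRNA was measured by RT-PCR, 6-FAM primer extension, HpaI digestion and capillary electrophoresis, with bidirectional fitting against DMSO baseline.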

[16] = biological target: Hepatocyte nuclear factor 3-beta (Homo sapiens) (UniProt Q9Y261); test: ATG_FoxA2_CIS: Attagene CIS-FACTORIAL HepG2 Assay for human Forkhead box A2 (FOXA2) (AID 2282942); settings: HepG2 cis-reporter transcription factor activity, 24 h; actives raise or lower the signal
Procedure, shortened: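 Cells: HepG2, transient multiplex reporter transfection. Exposure 24 h. Detection: reporter-specific RT-PCR, fluorescent labelling, restriction digest, capillary electrophoresis. Analysis: bidirectional curve fit, DMSO as negative control.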

[17] = ATG_FoxO_CIS: Attagene CIS-FACTORIAL HepG2 Assay for human Forkhead box O (FoxO) (AID 2282943); settings: HepG2 Attagene cis-reporter, FoxO element, mRNA; actives raise or lower the signal
Procedure, shortened: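 Transfected HepG2 reporter cells exposed to test chemical for 24 h; reporter RNA measured by reverse transcription, PCR and fluorescent capillary electrophoresis; curves fitted for increases and decreases against DMSO.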

[18] = ATG_GATA_CIS: Attagene CIS-FACTORIAL HepG2 Assay for human GATA Binding Protein (AID 2282944); settings: HepG2 GATA cis-element reporter, Attagene multiplex mRNA; actives raise or lower the signal
Procedure, shortened: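 Measures endogenous transcription factor-driven reporter mRNA in HepG2 cells transiently carrying cis-regulated constructs. 24 h dosing; RNA via oligo(dT) reverse transcription, PCR, HpaI digestion, capillary electrophoresis; fitted relative to DMSO.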

[19] = ATG_GLI_CIS: Attagene CIS-FACTORIAL HepG2 Assay for human Zinc Finger Protein GLI1 (AID 2282945); settings: HepG2, Attagene cis-factorial reporter mRNA, GLI element; actives raise or lower the signal
Procedure, shortened: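 Transiently transfected HepG2 cells report endogenous transcription factor activity via cis-element-driven reporter units. After 24 h compound exposure, reporter mRNA was measured by RT-PCR with capillary electrophoresis; bidirectional fitting against DMSO baseline.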

[20] = biological target: Bile acid receptor (Homo sapiens) (UniProt Q96RI1); test: ATG_IR1_CIS: Attagene CIS-FACTORIAL HepG2 Assay for human Nuclear Receptor Subfamily 1 Group H Member 4 (NR1H4), IR1 submotif (AID 2282946); settings: IR1 reporter transcription, actives raise or lower the signal
Procedure, shortened: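 HepG2 cells transiently transfected with multiple cis-promoter-driven reporter units to measure endogenous transcription factor activity; 24 h exposure. Reporter mRNA read by RT-PCR, FAM labelling, HpaI digestion and capillary electrophoresis. Bidirectional fit versus DMSO.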

Measured: AC50

Sequence of CCAAT/enhancer-binding protein beta (Homo sapiens) (P17676 whole entry, looked up): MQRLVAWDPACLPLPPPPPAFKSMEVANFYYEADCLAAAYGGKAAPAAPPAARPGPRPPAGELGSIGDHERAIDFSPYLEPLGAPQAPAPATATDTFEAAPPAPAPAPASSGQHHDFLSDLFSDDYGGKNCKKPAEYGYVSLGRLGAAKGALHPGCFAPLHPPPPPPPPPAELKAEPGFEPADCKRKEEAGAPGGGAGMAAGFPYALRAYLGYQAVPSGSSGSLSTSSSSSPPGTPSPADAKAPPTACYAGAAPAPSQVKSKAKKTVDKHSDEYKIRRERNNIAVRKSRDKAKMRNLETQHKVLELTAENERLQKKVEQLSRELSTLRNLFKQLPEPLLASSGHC
Sequence of Bile acid receptor (Homo sapiens) (Q96RI1 whole entry, looked up): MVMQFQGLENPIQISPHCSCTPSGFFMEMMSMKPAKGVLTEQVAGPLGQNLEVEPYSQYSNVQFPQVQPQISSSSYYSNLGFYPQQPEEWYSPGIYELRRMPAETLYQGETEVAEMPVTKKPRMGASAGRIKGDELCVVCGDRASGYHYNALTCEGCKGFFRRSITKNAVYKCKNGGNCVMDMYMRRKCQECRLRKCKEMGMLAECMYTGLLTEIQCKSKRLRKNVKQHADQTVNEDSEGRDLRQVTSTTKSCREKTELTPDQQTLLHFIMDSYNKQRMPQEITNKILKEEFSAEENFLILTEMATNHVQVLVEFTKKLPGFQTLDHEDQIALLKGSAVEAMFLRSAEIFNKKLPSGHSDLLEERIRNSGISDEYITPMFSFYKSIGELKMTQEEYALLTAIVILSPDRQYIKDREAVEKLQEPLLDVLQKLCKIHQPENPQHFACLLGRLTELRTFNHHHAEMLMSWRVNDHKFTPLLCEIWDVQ
Sequence of Transcription factor E2F1 (Homo sapiens) (Q01094 whole entry, looked up): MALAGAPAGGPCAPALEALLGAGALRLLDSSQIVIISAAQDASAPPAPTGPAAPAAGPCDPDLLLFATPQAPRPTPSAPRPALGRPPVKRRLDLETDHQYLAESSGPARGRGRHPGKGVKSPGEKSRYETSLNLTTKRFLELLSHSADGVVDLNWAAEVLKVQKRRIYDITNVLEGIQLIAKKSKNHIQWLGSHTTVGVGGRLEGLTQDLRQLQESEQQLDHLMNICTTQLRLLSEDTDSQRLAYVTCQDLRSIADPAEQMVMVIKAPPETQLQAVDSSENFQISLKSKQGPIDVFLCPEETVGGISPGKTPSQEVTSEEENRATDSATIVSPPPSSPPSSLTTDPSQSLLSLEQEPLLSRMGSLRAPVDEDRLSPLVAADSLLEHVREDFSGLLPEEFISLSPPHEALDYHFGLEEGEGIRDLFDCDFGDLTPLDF
Sequence of Aryl hydrocarbon receptor (Homo sapiens) (P35869 whole entry, looked up): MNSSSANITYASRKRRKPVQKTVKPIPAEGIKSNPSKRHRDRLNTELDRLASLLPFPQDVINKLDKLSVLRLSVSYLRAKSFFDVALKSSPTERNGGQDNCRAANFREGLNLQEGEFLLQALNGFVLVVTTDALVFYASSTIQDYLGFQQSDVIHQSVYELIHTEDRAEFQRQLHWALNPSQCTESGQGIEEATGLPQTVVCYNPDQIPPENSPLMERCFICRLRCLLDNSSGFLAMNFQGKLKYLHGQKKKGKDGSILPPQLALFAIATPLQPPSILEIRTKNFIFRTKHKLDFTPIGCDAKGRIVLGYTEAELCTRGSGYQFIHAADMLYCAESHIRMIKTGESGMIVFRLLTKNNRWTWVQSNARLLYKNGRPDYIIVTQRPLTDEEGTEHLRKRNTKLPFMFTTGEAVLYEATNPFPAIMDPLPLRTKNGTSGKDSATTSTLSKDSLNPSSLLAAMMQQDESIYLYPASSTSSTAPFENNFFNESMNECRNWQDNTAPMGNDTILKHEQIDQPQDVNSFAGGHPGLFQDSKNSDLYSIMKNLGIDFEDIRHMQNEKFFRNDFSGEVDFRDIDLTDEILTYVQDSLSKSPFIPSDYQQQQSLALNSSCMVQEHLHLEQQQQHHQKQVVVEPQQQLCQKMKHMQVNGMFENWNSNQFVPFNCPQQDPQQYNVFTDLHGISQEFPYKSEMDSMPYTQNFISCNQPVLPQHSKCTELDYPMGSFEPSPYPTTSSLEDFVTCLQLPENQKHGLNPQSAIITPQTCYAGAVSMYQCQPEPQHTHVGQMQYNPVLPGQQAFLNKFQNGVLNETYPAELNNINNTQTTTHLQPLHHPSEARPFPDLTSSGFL
Sequence of Hepatocyte nuclear factor 3-beta (Homo sapiens) (Q9Y261 whole entry, looked up): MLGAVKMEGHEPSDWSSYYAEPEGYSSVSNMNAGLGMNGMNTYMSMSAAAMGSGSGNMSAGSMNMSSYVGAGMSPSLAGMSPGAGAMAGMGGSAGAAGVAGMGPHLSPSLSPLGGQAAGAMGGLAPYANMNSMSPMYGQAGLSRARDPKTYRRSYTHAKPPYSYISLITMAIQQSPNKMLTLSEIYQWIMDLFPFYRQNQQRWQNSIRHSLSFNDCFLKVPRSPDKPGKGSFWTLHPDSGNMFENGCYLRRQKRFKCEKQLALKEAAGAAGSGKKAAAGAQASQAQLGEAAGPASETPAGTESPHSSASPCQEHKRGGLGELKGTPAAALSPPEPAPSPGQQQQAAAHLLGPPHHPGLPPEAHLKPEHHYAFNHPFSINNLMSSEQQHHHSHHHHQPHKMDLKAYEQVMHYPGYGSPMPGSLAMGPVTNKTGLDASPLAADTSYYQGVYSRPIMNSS
Sequence of Retinoic acid receptor alpha (Homo sapiens) (P10276 whole entry, looked up): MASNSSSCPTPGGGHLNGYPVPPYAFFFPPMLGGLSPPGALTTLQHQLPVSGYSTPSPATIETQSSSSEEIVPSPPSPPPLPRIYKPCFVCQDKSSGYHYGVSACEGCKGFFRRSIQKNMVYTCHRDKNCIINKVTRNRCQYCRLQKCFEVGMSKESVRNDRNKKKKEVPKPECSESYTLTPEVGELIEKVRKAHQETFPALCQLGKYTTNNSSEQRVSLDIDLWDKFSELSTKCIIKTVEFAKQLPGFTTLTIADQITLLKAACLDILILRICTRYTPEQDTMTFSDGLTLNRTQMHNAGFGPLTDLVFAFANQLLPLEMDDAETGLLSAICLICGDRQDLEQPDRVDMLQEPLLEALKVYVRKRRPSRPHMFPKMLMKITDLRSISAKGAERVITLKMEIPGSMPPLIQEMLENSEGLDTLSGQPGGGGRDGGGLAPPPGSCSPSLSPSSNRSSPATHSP

CCOC(=O)c1nc(C(Cl)(Cl)Cl)n(-c2ccc(Cl)cc2Cl)n1
active: [2] 29.6 µM | [3] 48.5 µM | [5] 57.8 µM | [6] 25.3 µM | [9] 181 µM | [12] 100 µM | [15] 100 µM | [19] 164 µM | [20] 26.6 µM
inactive: all other assays above

C=CC(=O)OCCN(CC)CC
active: [1] 44.2 µM | [2] 63.2 µM | [3] 26.6 µM | [4] 65.6 µM | [5] 178 µM | [10] 37 µM | [12] 54.4 µM
not listed: [18]
inactive: all other assays above

C=CCOCC(CO)(CO)CO
not listed: [18]
inactive: all other assays above

CC(C)(C)c1ccc(O)c(O)c1
active: [2] 64.9 µM [middle of 4 runs] | [3] 40.8 µM | [7] 47.3 µM | [12] 48.7 µM [middle of 4 runs] | [20] 45 µM and 59 µM and 37.3 µM
inactive: [1] | [2] | [3] | [6] | [7] | [9] | [10] | [11] | [12] | [13] | [15] | [16] | [17] | [18] | [19] | [20]

Clc1ccc2c(Cl)ccnc2c1
active: [2] 57.3 µM | [4] 19.8 µM | [7] 65.6 µM
inactive: all other assays above

CCCCCCCCCCCC(=O)NCCCN(C)C
active: [7] 17.6 µM | [12] 20.3 µM | [17] 20.3 µM | [18] 17.2 µM | [20] 16.4 µM
not listed: [15]
inactive: all other assays above

Cc1ccc(S(=O)(=O)O)cc1
not listed: [14] | [15] | [19] | [20]
inactive: all other assays above
